Screens deposited in PubChem BioAssay by National Center for Advancing Translational Sciences (NCATS).
CHX counter = counter-screen hit for Shiga toxin inhibitors, cycloheximide. cell reporter, cycloheximide protein synthesis inhibition counterscreen. max response, %. hit rate 12% among 300,000; in the data active means max response mostly above about 13%, no sharp cut-off; inactive means mostly below about 14%; further: read at 38.3 µM for the half of the compounds with a filed dose; 0% is about no effect
Shiga toxin inh = blocks Shiga toxin action in Vero cells; Vero cells, Shiga toxin protein synthesis inhibition reporter; inhibition, % at 38.7 µM; hit rate 9.2% among 290,000; AID 2315; in the data active means inhibition mostly above about 28%, no sharp cut-off; inactive means mostly below about 43%; further: 0% is about no effect
LmPK inhibitor = blocks Leishmania mexicana pyruvate kinase activity; Q27686; purified LmPK, Kinase-Glo ATP luminescence, 1 h; Potency, µM (highest dose often 57.5 µM), for the others: top-dose activity change, negative = inhibition, actives largely listed as inhibitors; hit rate 0.37% among 290,000; AID 1721; further: potency means the concentration at half of the fitted maximal effect; on the % scale 0 is the no-effect control and ±100 the full control effect
Target sequence (Q27686 whole entry, looked up): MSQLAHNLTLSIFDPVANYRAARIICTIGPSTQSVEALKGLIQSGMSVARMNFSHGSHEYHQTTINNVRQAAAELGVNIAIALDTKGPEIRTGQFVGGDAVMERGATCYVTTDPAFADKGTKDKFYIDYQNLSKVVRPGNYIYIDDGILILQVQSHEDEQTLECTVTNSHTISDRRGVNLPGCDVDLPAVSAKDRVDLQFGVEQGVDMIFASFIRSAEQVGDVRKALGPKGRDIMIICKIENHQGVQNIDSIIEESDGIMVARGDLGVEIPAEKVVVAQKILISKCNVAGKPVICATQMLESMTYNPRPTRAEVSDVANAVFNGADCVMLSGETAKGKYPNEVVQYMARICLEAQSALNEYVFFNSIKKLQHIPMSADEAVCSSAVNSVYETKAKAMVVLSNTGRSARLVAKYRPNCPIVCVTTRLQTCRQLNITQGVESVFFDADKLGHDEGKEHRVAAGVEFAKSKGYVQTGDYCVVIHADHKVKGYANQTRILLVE
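Kinase-Glo luminescence read after 1 h RT reaction of 0.1 nM LmPK with 0.5 mM PEP and 0.1 mM ADP. Activity scaled between uninhibited and enzyme-free controls.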
Pf growth 48h = P. falciparum growth inhibition at 48 hours (one generation) | Potency, µM (highest dose often 28.7 µM), without a hit: top-dose activity change, negative = inhibition, actives largely listed as inhibitors | AID 504832 | P. falciparum luciferase growth in erythrocytes, 48 h | hit rate 5.9% among 310,000; further: potency means the concentration at half of the fitted maximal effect; on the % scale 0 is the no-effect control and ±100 the full control effect
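Compounds are pin-transferred into medium, infected erythrocytes (2% hematocrit, 0.1% parasitemia final) are added, and plates sit one parasite generation at 37 C in 5% CO2. Detection reagent is then added and luminescence measured.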
Pf growth 96h = inhibits malaria parasite growth, 96 h; P. falciparum luciferase reporter growth, 96 h; AID 504834; hit rate 6.9% among 320,000; Potency, µM (top dose mostly 28.7 µM), inactives show at the highest dose activity change, negative = inhibition, hits mostly inhibitors; further: potency means the concentration at half of the fitted maximal effect; on the % scale 0 is the no-effect control and ±100 the full control effect
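Infected RBCs, 2% Hct / 0.05% parasitemia final; luciferase-reporter P. falciparum; cpd 96 h, 37 C, 5% CO2; luciferase detection reagent; luminescence.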
Active calls of the source: *; ? = inconclusive; · = no result shown; [ ] = remark or other dose. Sampled rows, rich in hits. Any-hit rate of the full collection: about 22%. Unless noted, the call rests on the fitted dose curve; in most records, active means well fitted inhibition curve with a large enough effect; inconclusive means small, poorly fitted or top-dose-only effect, or another doubt; inactive means no such curve, though single readings can be large or run the other way.

SMILES	CHX counter	Shiga toxin inh	LmPK inhibitor	Pf growth 48h	Pf growth 96h
O=C(NCC1CCCO1)C(c1ccc(F)cc1)N(CCCN1CCOCC1)C(=O)c1ccc(-c2ccccc2)[nH]1 (centres undefined)	-2	-9	-2%	13µM*	9%
Cc1ccc(C(=O)Nc2ccc3c(c2)CCC3)o1	63*	99*	?	223%	·
CCN1C(=O)[C@H]2[C@@H](c3ccc(OC)cc3)N3C(=O)CN(Cc4ccccc4)C(=O)[C@@]3(C)[C@H]2C1=O	-3	-4	1%	31%	20%
CCN(Cc1ccccc1)CC(O)COC(c1ccc(OC)cc1)c1ccc(OC)cc1 (centres undefined)	-6	-13	1%	15µM*	9.3µM*
CCc1c(C)sc(NC(=S)Nc2nc(C)cc(C)n2)c1C(=O)OC	12	-6	0%	?	53%
CCCn1c(=O)c(C(=O)N/N=C/c2ccccc2F)c(O)c2ccccc21	13*	30	-3%	110%	39%
NC(=O)CSc1nc2ccc([N+](=O)[O-])cc2[nH]1	0	-13	3%	11%	-1%
CC1CCCN(c2ccc3nncn3n2)C1 (centres undefined)	-5	-8	-6%	·	12%
CC(C)(C)n1ncc2c(=O)n(Cc3cccc(Cl)c3)cnc21	33*	46*	8%	37%	?
Nc1n[nH]c(N)c1N=Nc1ccccc1	11	34	7%	22%	-12%
Cc1nc(-c2ccc(NC(=O)c3ccco3)cc2)cs1	11*	28	?	-17%	?
Cc1cccc(NC(=O)c2ccc(S(=O)(=O)NCc3cccnc3)cc2)c1	-5	-1	-3%	-2%	?
Cc1nc(N/N=C\c2ccc3c(c2)OCO3)sc1C	29*	·	9%	-62%	-1%
Cc1ccc2ccc3ccc(C)nc3c2n1	6	9	-8%	0.23µM*	18%
COc1ccc(CNC(=O)CNS(=O)(=O)c2cccs2)cc1	1	-6	2%	6%	-2%
CNC(=O)c1cc2cc(OC)ccc2oc1=O	-2	-8	3%	·	-15%
C(=C\c1ccc(/C=C/c2ccccc2)nn1)/c1ccccc1	2	-2	4%	3%	-2%
Cc1cc(S(=O)(=O)Nc2ccc(C(=O)NCC3(N4CCCCC4)CCCCC3)cc2)ccc1F	·	·	·	?	13µM*
O=C(CCS(=O)(=O)c1ccccc1)Nc1ccc(-c2nc3ccccc3s2)c(O)c1	44*	48*	0%	19%	42%
Cc1c(Nc2ccc3nonc3c2[N+](=O)[O-])c(=O)n(-c2ccccc2)n1C	-6	21	4%	14%	0.66µM*
Cc1cccc(Nc2nc(NCc3ccco3)c3ccccc3n2)c1	11*	23	0%	0.66µM*	?
Cc1ccc2[nH]c(-c3ccccc3)cc(=O)c2c1	30*	49	-7%	?	?
Cc1ccc(CNC(=O)CSc2ccsc2[N+](=O)[O-])cc1	54*	72*	3%	-43%	?
CN(C(=O)c1cncc(Br)c1)C1C2CC3CC(C2)CC1C3 (centres undefined)	19*	25	-5%	?	?
CSCCC(NS(=O)(=O)c1ccc2c(c1)OCCO2)C(=O)N(C)Cc1ccc(C)cc1 (centres undefined)	-4	-9	2%	?	?
SMILES	CHX counter	Shiga toxin inh	LmPK inhibitor	Pf growth 48h	Pf growth 96h
O=C(Nc1ccc(N2CCCC2)cc1)c1cc(Br)ccc1Cl	14	32	1%	?	?
CC(=O)c1ccc(OCC(C)C)c(CN2CCCCC2)c1	-10	-25	-4%	-3%	3.7µM*
C[N+]12CCC(CC1)C(=C(c1ccccc1)c1ccccc1)C2	-1	4	2%	0.74µM*	0.59µM*
Cc1nc2cc(C(F)(F)F)ccc2n1C1CCN(CC(=O)NC(C)(C)C)CC1	-2	-12	3%	9.3µM*	1%
CC(Cc1ccccc1Sc1ccccc1)N(C)C (centres undefined)	-5	-13	4%	?	?
Cc1cc(C)c2c3c(sc2n1)C1(CCSCC1)C(C#N)=C(N)O3	18	29*	4%	-10%	·
COc1ccc(/C(N)=N/OC(=O)/C=C/c2ccccc2)cc1	19	30	0%	?	-28%
Cc1nnc(NC(=O)c2ccc3c(c2)C(=O)N(CCC(C)C)C3=O)s1	-4	15	2%	·	-34%
